Test [1] concerns the target T1, Aspartate--tRNA(Asp/Asn) ligase (Mycobacterium tuberculosis (strain ATCC 25618 / H37Rv)) (UniProt P9WFW3). Note: in the data most compounds retested in dose-response had high values.
T1 sequence (whole entry): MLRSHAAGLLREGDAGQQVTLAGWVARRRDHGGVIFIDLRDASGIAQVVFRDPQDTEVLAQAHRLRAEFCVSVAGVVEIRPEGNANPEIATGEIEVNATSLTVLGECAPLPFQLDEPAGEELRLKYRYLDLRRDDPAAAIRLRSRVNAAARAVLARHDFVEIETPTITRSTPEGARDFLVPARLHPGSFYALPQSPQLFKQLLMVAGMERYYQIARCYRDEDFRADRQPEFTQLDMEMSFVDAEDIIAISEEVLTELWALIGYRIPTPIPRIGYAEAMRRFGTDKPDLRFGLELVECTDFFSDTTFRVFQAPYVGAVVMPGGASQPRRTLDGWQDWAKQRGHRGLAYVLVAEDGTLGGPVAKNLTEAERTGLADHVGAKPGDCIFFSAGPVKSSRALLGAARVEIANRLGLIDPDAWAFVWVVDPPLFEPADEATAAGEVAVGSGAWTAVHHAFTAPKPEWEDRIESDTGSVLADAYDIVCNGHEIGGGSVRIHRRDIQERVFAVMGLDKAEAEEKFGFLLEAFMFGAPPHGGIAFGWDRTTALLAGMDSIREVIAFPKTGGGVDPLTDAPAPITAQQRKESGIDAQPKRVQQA
The experiment in a line: Assay for Asp RNA synthetase-1 from Mycobacterium tuberculosis. The format is functional. Also on record: scale not given: direction of the effect not stated beside the values. Conditions: 30 µM.

Test [2] deals with Shiga toxin 2 (Escherichia coli O157:H7) (UniProt P09385+P09386). Kind of test: E. coli 0.157:H7 Shiga Toxin SOP - stx2 screening assay. Conditions: 30 µM. Also on record: scale not given: direction of the effect not stated beside the values. It counts as functional.

SMILES strings stand for the structures.

Take `O=C(COc1coc(CN2CCOCC2)cc1=O)c1ccc(Cl)cc1`: the Percent Effect is 4.37% in test [1] and -57.8% in test [2].

As to `CC(C)c1nc(C(=O)N2CCOCC2CC(=O)c2ccco2)c[nH]1` (stereo unspecified), the Percent Effect in test [1] is -0.629%; in test [2], -1.83%.

As to `CCNc1cc2c(nn1)CCN(C(=O)c1ccc3cc[nH]c3c1)C2`, the Percent Effect in test [1] is 2.23%; in test [2], -3.04%.

On to `CCc1n[nH]c(C2CN(C(=O)c3nc(C)ncc3Cl)CCO2)n1` (stereo unspecified), for which the values for the Percent Effect in test [1] and in test [2] were 0% and -0.974%, respectively.

Consider `O=C(Cn1cccnc1=O)NCCc1ccc2c(c1)OCCO2`, for which the values for the Percent Effect in test [1] and in test [2] were 2.57% and -33.8%, respectively.

On to `Cc1cccc2nc(C(=O)N3CCC(Nc4cccnn4)CC3)cn12`, for which the results for the Percent Effect in test [1] and in test [2] were -1.93% and 8.8%, respectively.

As to `O=C(CCc1cccc(F)c1F)N1CCN(Cc2ccco2)CC1`, the figures for the Percent Effect in test [1] and in test [2] were 0.502% and -2.83%, respectively.

In the case of `Cc1nc(-c2ccccc2F)sc1C(=O)N1CCN(C)CC1`, the Percent Effect was 1.4% in test [1] and -0.463% in test [2].

For the compound `CCS(=O)(=O)N1CCC(c2cc3n(n2)[C@@H](C(F)(F)F)C[C@@H](C)N3)CC1`, the Percent Effect in test [1] was found to be 5.23%; in test [2] it was 13%.

Consider `CC(NC(=O)CSCC#N)c1ccccc1` (stereo unspecified), for which the Percent Effect in test [1] was determined as 2.98%; in test [2], 13.3%.

In the case of `Cn1nnc2c1CCN(CC1CC1)C2COCc1ccccc1` (stereo unspecified), the Percent Effect in test [1] amounted to 1.84%; in test [2] it was 0.25%.

Take `CCc1ncc2c(n1)CN(Cc1nc(-c3ccccn3)no1)CC2`: the Percent Effect in test [1] was 0.141%; in test [2], -30.2%.

Take `Cc1nn(C)c(N2CCOCC2)c1CNCc1ccc(Cl)s1`: the Percent Effect in test [1] stood at 5.1%; in test [2], 27.1%.

`CC(CCc1ccco1)NC(=O)Nc1cc(C(F)(F)F)c[nH]c1=O` (stereo unspecified): the Percent Effect was determined as 0.141% in test [1] and 36.5% in test [2].

In the case of `CC(C(=O)NCc1ccc(-n2cncn2)nc1)n1ccnc1` (stereo unspecified), the Percent Effect in test [1] amounted to 5.56%; in test [2] it was 19.8%.

For the compound `O=C(c1ccc(Br)o1)N1CCCC(n2cncn2)C1` (stereo unspecified), the Percent Effect in test [1] is 5.01%; in test [2], -10.4%.

As to `CS(=O)(=O)N1CCCCCC1C1CCN(c2ncccc2C#N)CC1` (stereo unspecified), the Percent Effect is -0.456% in test [1] and 27.9% in test [2].

For `O=C(c1cnccn1)N1CCc2onc(CN3CCOCC3)c2C1`, the Percent Effect in test [1] was -0.84%; in test [2] it was -5.1%.
